# Measurements: PubChem BioAssay (EPA / NIEHS)
# Inconclusive results are not listed. Activity calls are given as the source filed them. Rule for the calls: active = hit-call score of the fitted dose curve at least 0.9, where 1 is the maximum; inconclusive = response in the unintended direction; inactive = score below 0.9.
# Target: AR (gene 367) (UniProt P10275)
# Assay: ACEA_AR_agonist_80hr: ACEA Biosciences xCELLigence Real-Time Cell Analysis on Androgen Receptor Agonism for Proliferation (AID 2283783);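 note: hits increase impedance growth signal above DMSO baseline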
# In short: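 Androgen-driven proliferation in 22Rv1 cells is tracked as electrical impedance, taken 80 h after continuous exposure to compound (eight concentrations, 1:4 steps, maximum 100 uM final). Activity is fitted in the positive direction with DMSO as baseline.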
# Chain of AR (gene 367) (P10275 whole entry, looked up): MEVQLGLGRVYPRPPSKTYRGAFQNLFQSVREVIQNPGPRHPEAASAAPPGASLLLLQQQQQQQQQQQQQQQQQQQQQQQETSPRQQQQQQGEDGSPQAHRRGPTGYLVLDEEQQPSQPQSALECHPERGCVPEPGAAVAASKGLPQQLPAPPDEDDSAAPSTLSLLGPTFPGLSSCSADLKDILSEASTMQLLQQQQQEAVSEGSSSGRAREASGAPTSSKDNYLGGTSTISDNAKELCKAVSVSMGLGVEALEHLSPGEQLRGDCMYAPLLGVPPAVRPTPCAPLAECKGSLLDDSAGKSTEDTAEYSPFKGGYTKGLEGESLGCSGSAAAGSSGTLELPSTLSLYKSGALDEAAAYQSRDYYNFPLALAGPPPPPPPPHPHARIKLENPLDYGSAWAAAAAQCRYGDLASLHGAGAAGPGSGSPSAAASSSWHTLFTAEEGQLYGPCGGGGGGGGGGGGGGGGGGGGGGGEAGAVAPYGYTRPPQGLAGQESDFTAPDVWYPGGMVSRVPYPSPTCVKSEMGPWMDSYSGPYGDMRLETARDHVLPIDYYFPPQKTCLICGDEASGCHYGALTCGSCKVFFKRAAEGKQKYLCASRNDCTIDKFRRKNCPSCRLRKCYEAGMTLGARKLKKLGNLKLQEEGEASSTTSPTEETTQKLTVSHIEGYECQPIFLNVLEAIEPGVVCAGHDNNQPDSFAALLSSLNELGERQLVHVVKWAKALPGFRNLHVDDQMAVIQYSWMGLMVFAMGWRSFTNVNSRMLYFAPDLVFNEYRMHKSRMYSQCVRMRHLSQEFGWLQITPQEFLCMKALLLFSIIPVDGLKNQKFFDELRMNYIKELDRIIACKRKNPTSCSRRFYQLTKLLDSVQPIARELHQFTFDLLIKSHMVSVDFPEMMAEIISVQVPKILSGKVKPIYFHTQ
SMILES,outcome,AC50
O=C(CCCCCCCCc1cccnc1)N1CCC(C=C(c2ccccc2)c2ccccc2)CC1,inactive,–
O=C(O)c1cccc(N(Cc2cccnc2)c2ccc(OC(F)F)c(OC(F)F)c2)c1,–,10.5 µM (active)
CCCCC(CC)COC(=O)c1ccc(C(=O)OCC(CC)CCCC)cc1 (stereo not drawn),inactive,–
C1N2CN3CN1CN(C2)C3,inactive,–
Oc1ccc2c(c1)-c1ccccc1C2,inactive,–
CC(C)=CCC/C(C)=C\CO,inactive,–
Cc1ccc(N)cc1O,inactive,–
CCCN(C1CCN(C(=O)C2CCNCC2)CC1)[C@@H]1CCc2ccc(OC)cc2C1,inactive,–
CN(C)c1ccc(N=NS(=O)(=O)O)cc1,–,10.7 µM (active)

# System: not listed separately
# Assay: STM_H9_NormalizedViability: Cytotoxicity Assessment at 120 hours in the Stemina devTOX quickPredict H9 human embryonic stem cell (hESC)-based Assay (AID 2283784)
# In short: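 Undifferentiated H9 hESCs kept pluripotent were exposed to compound, with media and chemical replaced every 24h. CellTiter-Fluor protease-substrate fluorescence was background-corrected and normalized per plate to the 0.1% DMSO vehicle; signal loss indicates reduced viability.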
SMILES,AC50,outcome
COc1cccc(-c2ccc(/C=C\CN3CCCCCC3)cc2Cl)c1,1.1 µM (active),–
CC(C)CC(C)(O)C#CC(C)(O)CC(C)C (stereo not drawn),–,inactive
Fc1ccccc1[C@@H](F)COC1CCC(Nc2ncnc3[nH]ncc23)CC1 (stereo partly drawn),–,inactive
CCC(C)(C)C(=O)O[C@H]1C[C@@H](C)C=C2C=C[C@H](C)[C@H](CC[C@@H]3C[C@@H](O)CC(=O)O3)[C@H]21,–,inactive
CC(C)=CCCC(C)=CC=O,–,inactive
CC[C@H](C)C(=O)O[C@H]1C[C@@H](C)C=C2C=C[C@H](C)[C@H](CC[C@@H]3C[C@@H](O)CC(=O)O3)[C@H]21,–,inactive
CC(C)c1cccc(C(C)C)c1N1C(=O)c2ccc(O)cc2C1=O,20.6 µM (active),–
CCN(C(=O)c1cc(C)cc(OC[C@H](C)Nc2ccncc2)c1)C(C)C,–,inactive
Nc1nc2ncc(CNc3ccc(C(=O)N[C@@H](CCC(=O)O)C(=O)O)cc3)nc2c(=O)[nH]1,–,inactive
Cn1c(=O)cc(Oc2ccc(F)cc2F)c2cnc(NCC(C)(C)O)nc21,–,inactive
Cn1cnc([N+](=O)[O-])c1Sc1ncnc2nc[nH]c12,4.02 µM (active),–
On1ccccc1=S,8.35 µM (active),–
CCOC(=O)c1ccc(C2CCC(NC[C@H](O)COc3ccc(O)c(NS(C)(=O)=O)c3)CC2)cc1 (stereo partly drawn),–,inactive
O=c1n(CC2CO2)c(=O)n(CC2CO2)c(=O)n1CC1CO1 (stereo not drawn),1.06 µM (active),–
NC(=O)NO,341 µM (active),–
CC[C@H]1CC[C@H](NCc2cc3c(cc2OC)[C@H]2C[C@H]2C(=O)N3C)[C@H](c2ccccc2)N1,9.43 µM (active),–
COc1ccc2sc(C(=O)Nc3nnn[nH]3)c(OC(C)C)c2c1,2.01 µM (active),–
CNCc1ccc(NC(=O)c2c[nH]c3c2C(=O)CCC3)cc1,–,inactive
COCCOCCOCCOC,–,inactive
CC(C)CCO,–,inactive
O=c1[nH]c2ccc(S(=O)CCN3CCC(Cc4ccc(F)cc4)CC3)cc2o1 (stereo not drawn),–,inactive
Cn1c(=O)c2c(ncn2C)n(C)c1=O,–,inactive
Nc1ccc(Nc2ccccc2)cc1,6.7 µM (active),–
CN(C)c1ccc(N=NS(=O)(=O)O)cc1,21.1 µM (active),–
